Assay [1] deals with T1, ETS1 (UniProt P14921).
T1 sequence: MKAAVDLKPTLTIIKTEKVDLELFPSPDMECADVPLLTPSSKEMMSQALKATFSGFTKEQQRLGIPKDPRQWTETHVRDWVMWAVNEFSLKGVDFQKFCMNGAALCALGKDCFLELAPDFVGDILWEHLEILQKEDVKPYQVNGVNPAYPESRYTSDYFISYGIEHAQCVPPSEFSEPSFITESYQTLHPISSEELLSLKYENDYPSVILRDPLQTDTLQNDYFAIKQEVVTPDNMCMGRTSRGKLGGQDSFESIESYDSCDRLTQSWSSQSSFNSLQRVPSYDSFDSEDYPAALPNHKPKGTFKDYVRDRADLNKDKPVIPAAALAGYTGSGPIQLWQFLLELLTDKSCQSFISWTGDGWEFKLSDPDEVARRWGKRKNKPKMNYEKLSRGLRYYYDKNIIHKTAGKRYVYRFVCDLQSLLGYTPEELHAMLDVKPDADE
The assay is described as follows: ETS1 binding intensity (PBM fluorescence), ETS1 alone (arbitrary fluorescence units); higher = stronger binding. The following applies: ETS1 concentration 1 nM; RUNX1 concentration 0 nM.

The target in assay [2] is T1, ETS1. The assay is described as follows: ETS1 binding intensity (PBM fluorescence) in presence of RUNX1, normalised to ETS1-only experiment (arbitrary fluorescence units); higher = stronger binding. The conditions noted are these: ETS1 concentration 1 nM; RUNX1 concentration 25 nM.

For the sequence CGGCACCCTCCTTCCTCCCTGCCAACCGCCTCCACC, the values for the ETS1 binding intensity with ETS1 [1] and in the assay with ETS1 [2] were 556 and 696, respectively.
The matching figures for AGAGGAAGTAAATTCTAACAGTGGAAACCACAGATT: 647 and 2290.
For the sequence CCACTCCAGGAAACTCCTCCAGGTGAGCCCACAACT, the ETS1 binding intensity is 500 with ETS1 [1] and 474 in the assay with ETS1 [2].
In the case of GACTGAGATTTCCTGCCAGCAACCACATGGCTTGTC, the ETS1 binding intensity came out at 512 with ETS1 [1] and 577 with ETS1 [2].
The matching figures for CTCCCACGCTCCCCTTCCGGCCCCGCAGCGCTGTGA: 804 and 746.
On to ACAGATGGTCCGGAACTTCAGAAAACCACTCATTGT, for which the ETS1 binding intensity with ETS1 [1] is 583; with ETS1 [2], 592.
For ATGCGAGTCTGCTTCCTGCCACAAATCACAATTTGA, the ETS1 binding intensity in the assay with ETS1 [1] is 665; in the assay with ETS1 [2], 686.
Take GACACCTGAGAGGATGTGTGGCTTTGTGCTATGAGA: the results for the ETS1 binding intensity with ETS1 [1] and with ETS1 [2] were 769 and 847, respectively.
For the sequence AGGTACTCACCATTCCGGCGGTTGCTACTGTCACTG, the ETS1 binding intensity was 459 with ETS1 [1] and 428 with ETS1 [2].
With CCACGCCCCCTCCTTCCGCTGCGGGAGATAGCCACT, the ETS1 binding intensity was found to be 787 with ETS1 [1] and 751 with ETS1 [2].
ATGACTCATTTCCTCACTCTCTACTCCCACAGAACC: the figures for the ETS1 binding intensity in the assay with ETS1 [1] and with ETS1 [2] were 606 and 464, respectively.
For GACGCTCTCTTCCTGTCTTTGTGGCTCCAGAAAGGC, the ETS1 binding intensity with ETS1 [1] turned out to be 830; in the assay with ETS1 [2] it was 630.
For the sequence CAGCTGCCTCCAGGAAGCGGTAAGTGACTCTGGTGG, the ETS1 binding intensity was 1150 with ETS1 [1] and 1660 with ETS1 [2].
CCGACCTTAACGACATCCTGCGGCTCAGCGTGGAGG: the results for the ETS1 binding intensity in the assay with ETS1 [1] and with ETS1 [2] were 489 and 437, respectively.
With CAGTTCCAGGAAGCAGCCCCAAGCTTGTGGCCCTGA, the ETS1 binding intensity with ETS1 [1] was determined as 526; with ETS1 [2] it was 305.
With CGTTTCCTGTGGCTGCAGCTCTCCCCACCCACACAC, the values for the ETS1 binding intensity with ETS1 [1] and with ETS1 [2] were 829 and 781, respectively.
Regarding GTGGGTAGGGAGGAAGCTGTGAAACCACCTCCCCTC, the ETS1 binding intensity with ETS1 [1] came to 688; with ETS1 [2] it was 882.
As for GTCCTCCAGGAAGCCCGCGCTAACCACCGTGCCTTT, the ETS1 binding intensity with ETS1 [1] turned out to be 420; with ETS1 [2], 688.
As for CAGCTTCCGGGCTAATTAGCAGTCGCGGTGTGCCGC, the ETS1 binding intensity with ETS1 [1] is 413; with ETS1 [2], 450.
Take CCTCCTCTTCCTCCCCACTCTGCACATGCGGCTGGG: the ETS1 binding intensity stood at 520 with ETS1 [1] and 344 with ETS1 [2].
With ACAGGAAGTCAGCTGAGTACCGAGCAAGCCGCATGC, the ETS1 binding intensity with ETS1 [1] is 1770; with ETS1 [2] it was 2090.
On to TTTGCACACATCCTGGCCTCCGCCTGACCACCTCCT, for which the ETS1 binding intensity with ETS1 [1] worked out at 483; in the assay with ETS1 [2] it was 586.
The corresponding values for TGAAGGAGCGGAAGGGTTGCTTGCAGACCGCACGGT are 574 and 1360.
For CTGGGGCTGAGGGAGGGATGTGGTGGGGCCCAGGCT, the ETS1 binding intensity in the assay with ETS1 [1] is 411; in the assay with ETS1 [2], 521.
As to TGCCGGAAGCCCGCCAGGCACAGGACCCGCAGGGGT, the ETS1 binding intensity is 588 in the assay with ETS1 [1] and 545 with ETS1 [2].
Turning to AAAGGGCAGACTTCCCTGCCCACATCTCTGCTCCTG, the ETS1 binding intensity in the assay with ETS1 [1] is 462; with ETS1 [2] it was 359.
For the sequence GTCTTCACATGTAGGGGAAGTGGGTTAGCGTAGGAG, the ETS1 binding intensity in the assay with ETS1 [1] was found to be 951; with ETS1 [2] it was 1260.
As for TGGCTGTTCAGCCTTCCGCTTGTGGCTCCACCCCCG, the ETS1 binding intensity in the assay with ETS1 [1] is 594; with ETS1 [2], 493.
The matching figures for TTCAAAGGAGTCCAAGGAAGTGGTTTAACAGCGATG: 843 and 1400.
Consider TTCTTGTTTCCTGTCAAGGGAGGCTCTGACCACCTC, for which the ETS1 binding intensity with ETS1 [1] was 728; in the assay with ETS1 [2] it was 753.
The corresponding values for GCGCACGCGCGTTGTTTCCGCGGTAGTCAGGGCAGT are 477 and 364.
As to CCAGATTAGGAAACCCACCCGGCCCACAAAAAGCGG, the figures for the ETS1 binding intensity with ETS1 [1] and in the assay with ETS1 [2] were 445 and 302, respectively.
For CTCGGCGCGACGGATATTCCCGTGACCGCCGGGTTC, the ETS1 binding intensity worked out at 672 with ETS1 [1] and 920 with ETS1 [2].
Turning to ATTGTAAATTTCCTTTAAACGTCCCCACCGCGCTCC, the ETS1 binding intensity stood at 463 in the assay with ETS1 [1] and 480 with ETS1 [2].
On to CAGTCAGACGGAAGCCCGGCTTCTGTGGTGCCTGCC, for which the results for the ETS1 binding intensity with ETS1 [1] and with ETS1 [2] were 459 and 473, respectively.
Take GGCGGAACTTGTGCGTACGCTGGAAAACCGCTGGGG: the figures for the ETS1 binding intensity in the assay with ETS1 [1] and in the assay with ETS1 [2] were 385 and 545, respectively.
The matching figures for TTTACGGGATGTAGGCGGCGGCGGCGGTAGTGGTAG: 701 and 771.
As for AGGCAGGGAAGTGGCGCAGAGGAGACCACAGGACAC, the ETS1 binding intensity in the assay with ETS1 [1] was found to be 563; with ETS1 [2], 803.
Turning to GAGTGGGGGTGGGGAGGAAGCCACAGGGCCGGGCTG, the ETS1 binding intensity in the assay with ETS1 [1] amounted to 624; in the assay with ETS1 [2] it was 771.
With TTGCGTCACGTCCGGCCTGCGAGTTACCGCCCACTC, the values for the ETS1 binding intensity in the assay with ETS1 [1] and with ETS1 [2] were 690 and 603, respectively.
Turning to AAGCTGAAAAGGGGATGTGGTTGCCTGCCTGTGGGA, the figures for the ETS1 binding intensity with ETS1 [1] and with ETS1 [2] were 534 and 863, respectively.
On to GCTAAAGGAAGCTCTGTACAGCTGTGGTAAGGTGGC, for which the ETS1 binding intensity with ETS1 [1] is 552; with ETS1 [2] it was 792.
The corresponding values for AGACCCGGACCGGAACCTTGGCGCGGTGACGCTAGT are 1050 and 975.
With GAAGTGATGTTAGACGGATGTGGGTGGTGCCTCCGG, the figures for the ETS1 binding intensity with ETS1 [1] and with ETS1 [2] were 1620 and 2790, respectively.
The corresponding values for TGACTCACCTTCCTGTAGGTTGGTTTTCTGCATATC are 472 and 308.
With ATGCCAAGGGACTTCCCTCCACAACCGCCCCCAGCT, the figures for the ETS1 binding intensity with ETS1 [1] and with ETS1 [2] were 642 and 529, respectively.
The matching figures for GCTCTGGCGGAAGATGTCCCTGCGGTGCAGCTGCCG: 397 and 465.
Consider AAGCCCTAGAGGAAATTAGTACGTAACCACCTTCTG, for which the ETS1 binding intensity worked out at 540 with ETS1 [1] and 844 with ETS1 [2].
For CAGCCCTCTTCCTGCCTGTCTGTGGCTGGTGAGGTT, the ETS1 binding intensity with ETS1 [1] was found to be 597; with ETS1 [2] it was 431.

The values are drawn from the supplement of paper PMC10681739.
